We go through 10 compounds from PubChem BioAssay (NCI).

The structures appear in SMILES notation. Compounds without any hit were thinned out: in the full panel of roughly 83,000, 20% have a hit.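 Step 1: grow cells in 96-well plates. Step 2: add test compound at a single concentration. Step 3: incubate 48 h. Step 4: record percent growth.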 Unmarked numbers belong to inactive results. Calls of active or inactive are those of the source. The calls were made as follows: active = growth percent below 10; inactive = the rest.

This experiment has as its system DU-145 prostate. Kind of experiment: NCI-60 one-dose screen, 48 h (100 = growth as untreated, 0 = no growth, -100 = all killed). As to conditions: 10 µM.
Take `C/C(=N\O)c1ccc(NC(=O)CSc2nnc(-c3ccccc3)n2-c2ccccc2)cc1`: the growth was 90.6%.

Consider `CCC(CC)n1c(C)cc(=O)n1C(CC)CC`, for which the growth is 113%.

On to `CC[C@@H](C(=O)[C@H](C)[C@H](O)[C@@H](C)[C@H]1O[C@H]([C@@H](CC)C(=O)O)CC[C@H]1C)C1O[C@]2(C=C[C@@H](O)[C@]3(CC[C@@](C)([C@H]4CC[C@](O)(CC)[C@H](C)O4)O3)O2)[C@H](C)C[C@@H]1C` (stereo not given in full), for which the growth was 51.3%.

Consider `O=C(O)c1cc([N+](=O)[O-])ccc1Oc1ccccc1`, for which the growth was 104%.

Turning to `O=[N+]([O-])c1cccc(/C=N/NC(=S)NC23CC4CC(CC(C4)C2)C3)c1`, the growth was 83.9%.

In the case of `COc1cc(C(=O)n2nc(-c3cc(OC)c(OC)c(OC)c3)nc2N)cc(OC)c1OC`, the growth is 101%.

On to `COc1ccc(-c2n[nH]nc2-c2cc(OC)c(OC)c(OC)c2)cc1`, for which the growth was -14.1% (active).

As for `C=CCN(CC=C)C(=O)[C@H](CC)[C@@H]1CC[C@@H](C)[C@@H]([C@H](C)[C@@H](O)[C@@H](C)C(=O)[C@H](CC)C2O[C@]3(C=C[C@@H](O)[C@]4(CC[C@@](C)([C@H]5CC[C@](O)(CC)[C@H](C)O5)O4)O3)[C@H](C)C[C@@H]2C)O1` (stereo not given in full), the growth was 53.7%.

Consider `O=C(Nc1cccc2c1CCCC2)c1cc2ccccc2cc1O`, for which the growth is 51.2%.

Regarding `O=C1/C=C/[C@@H](O)[C@@H]2C[C@@H](O)C[C@H]2/C=C/CCC[C@H](CCc2ccc(NC(=S)Nc3ccc4c(c3)C(=O)OC43c4ccc(O)cc4Oc4cc(O)ccc43)cc2)O1`, the growth was 17.4%.
